# In PubChem BioAssay (Tox21):
# The source made the active and inactive calls. Entries that show only a call come without a potency. Calls follow the shape of the dose curve; as a rule, active = well fitted activation curve with a large enough effect in the repeat runs; inconclusive = weak or mixed curves; inactive = flat fitted curve, though single readings scatter.
# Assay: A CellTox Green Cytotoxicity Assay to monitor cytotoxicity in HepG2 cells - 0 hour (AID 1224882); also: nearly all actives have a fitted effect of over 35% in size
# Conditions: CellTox Green fluorescence; series mostly up to 76.8 µM
# Excerpt: National Center for Advancing Translational Sciences [NCATS]
# NIH Chemical Genomics Center [NCGC]
# U.S. Environmental Protection Agency [EPA]
# National Institutes of Environmental Health Sciences [NIEHS]
# National Toxicology Program [NTP]
# Cell-based models are critical for drug discovery. Determining the natural cytotoxic effects resulting from test compounds is an essential research activity. A CellTox Green Cytotoxicity Assay to monitor cytotoxicity in real time of continues cell culture during 40 hours of the compound treatment was used to screen Tox21 10K library compounds in HepG2 cells. CellTox Green Cytotoxicity Assay is a nonlytic, homogeneous, biofluorescent method to measure cytotoxicity in cell culture after experimental manipulation. The assay system uses a proprietary asymmetric cyanine dye that is excluded from viable cells but preferentially stains the dead cell's DNA. […] Viable cells produce no appreciable increases in fluorescence. Therefore, the fluorescence signal produced by the binding interaction with dead cell DNA is proportional to cytotoxicity.
# The mixture of HepG2 cell suspension and reagents were dispensed at 600cells/6 ul/well in 1536-well tissue culture treated black solid bottom plates using a Multidrop dispenser. After the assay plates were incubated at a 37 C/5% CO2 incubator for 5 hours, 23 nL of compounds dissolved in DMSO, positive and negative controls was transferred to the assay plate by a pintool work station. The plates were incubated at 37 C for 40 hours. The fluorescence intensity were measured at 0h, 8h, 16h, 24h, 32h and 40h time points using ViewLux plate reader during compound treatment.
SMILES,Potency,cytotoxicity
CC(=O)N1CCN(c2ccc(OC[C@H]3CO[C@](Cn4ccnc4)(c4ccc(Cl)cc4Cl)O3)cc2)CC1,inactive,
CC(C)=CCOc1ccc(/C=C/C(=O)c2ccc(OCC=C(C)C)cc2OCC(=O)O)cc1,inactive,
Cc1cc(O)c(C(C)(C)C)cc1C(C)(C)C,inactive,
Cc1cc(O)c(C(C)(C)C)cc1Sc1cc(C(C)(C)C)c(O)cc1C,inactive,
CC(C)c1ccc2c(c1)CC[C@H]1[C@](C)(CN)CCC[C@]21C,inactive,
Cc1cccc(N(C)C(=S)Oc2ccc3c(c2)C2CCC3C2)c1 (stereo not given),inactive,
Cc1oc(-c2ccccc2)nc1CCC(=O)c1ccc(CC2SC(=O)NC2=O)cc1 (stereo not given),inactive,
CCN(C(=O)N(CC)c1ccccc1)c1ccccc1,inactive,
OC1(c2ccc(Cl)c(C(F)(F)F)c2)CCN(CCCC(c2ccc(F)cc2)c2ccc(F)cc2)CC1,inactive,
ON=C1CCCC1,inactive,
CCCCCCCC/C=C/CCCCCCCC1=NCCN1CCO,inactive,
C[n+]1ccn(Cc2ccccc2)c1,inactive,
CCCCC(CC)CN=C(N)NC(N)=NCCCCCCN=C(N)NC(N)=NCC(CC)CCCC (stereo not given),inactive,
CCC(CN)=C(c1ccccc1)c1ccccc1,inactive,
CCCCCCCCNC(C)C(O)c1ccc(SC(C)C)cc1 (stereo not given),inactive,
CCCN(CCC)c1c([N+](=O)[O-])cc(C(F)(F)F)c(N)c1[N+](=O)[O-],inactive,
C=CC(=O)OCC(CO)(COCC(COC(=O)C=C)(COC(=O)C=C)COC(=O)C=C)COC(=O)C=C,inactive,
O=C(OC[C@H]1O[C@@H](OC(=O)c2cc(O)c(O)c(OC(=O)c3cc(O)c(O)c(O)c3)c2)[C@H](OC(=O)c2cc(O)c(O)c(OC(=O)c3cc(O)c(O)c(O)c3)c2)[C@@H](OC(=O)c2cc(O)c(O)c(OC(=O)c3cc(O)c(O)c(O)c3)c2)[C@@H]1OC(=O)c1cc(O)c(O)c(OC(=O)c2cc(O)c(O)c(O)c2)c1)c1cc(O)c(O)c(OC(=O)c2cc(O)c(O)c(O)c2)c1,,-19.7% [at 15.8 µM] (inactive)
Oc1ccc(Cl)cc1Sc1cc(Cl)ccc1O,inactive,
CN(C)C(=O)C1(N2CCCCC2)CCN(CC[C@@]2(c3ccc(Cl)c(Cl)c3)CN(C(=O)c3ccccc3)CCO2)CC1,inactive,

SMILES,Potency,cytotoxicity
CSc1ccc(C(=O)c2[nH]c(=O)[nH]c2C)cc1,inactive,
CCCCCCCCCCC=O,inactive,
CCN(Cc1cccnc1)C(=O)c1cccc(Cl)c1[C@]1(C)C(=O)N(Cc2ccc(OC)cc2OC)c2ccc(Cl)cc21,inactive,
Cc1ccc(-n2nc(C(C)(C)C)cc2NC(=O)Nc2ccc(OCCN3CCOCC3)c3ccccc23)cc1,inactive,
COc1ccc(CN2CCN(C(c3ccc(F)cc3)c3ccc(F)cc3)CC2)c(OC)c1OC,inactive,
CCCCCCCCOC(=O)c1ccc(O)cc1,inactive,
CCCCCCCCCCCCCC[P+](CCCC)(CCCC)CCCC (tested in a mixture with another compound),inactive,
N/C(=N\N=C\c1ccc(Cl)cc1)N/N=C/c1ccc(Cl)cc1,inactive,
CC[C@H]1O[C@]2(CC[C@@H]1C)C[C@@H]1C[C@@H](C/C=C(\C)C[C@@H](C)/C=C/C=C3\CO[C@@H]4[C@H](O)C(C)=C[C@@H](C(=O)O1)[C@]34O)O2,inactive,
C[C@@H](NCCCc1cccc(C(F)(F)F)c1)c1cccc2ccccc12,inactive,
Cc1c(C)c2c(c(C)c1OC(=O)CCC(=O)O)CC[C@@](C)(CCC[C@H](C)CCC[C@H](C)CCCC(C)C)O2,inactive,
Nc1ccccc1O,inactive,
Cc1cc(N)c(S(=O)(=O)O)cc1Cl,inactive,
C[n+]1cc2c3c(ccc2c2ccc4cc5c(cc4c21)OCO5)OCO3,,-26.7% [at 15.8 µM] (inactive)
CNc1ccc(O)cc1,inactive,
Nc1ccc(N)c2ccccc12,inactive,
CCC(Cl)C(Cl)C(Cl)CC(Cl)C(Cl)C(C)Cl (stereo not given),inactive,
Clc1ccc2cc3ccccc3cc2c1,inactive,
CCC1=C[C@@H]2CN(C1)Cc1c([nH]c3ccccc13)[C@@](C(=O)OC)(c1cc3c(cc1OC)N(C)[C@H]1[C@@](O)(C(=O)OC)[C@H](OC(C)=O)[C@]4(CC)C=CCN5CC[C@]31[C@@H]54)C2,inactive,
CCCCCCCCCCCC(=O)NCCCN(C)C,inactive,
